CCHF vOTU inh-1: CCHFV vOTU protease inhibition; Pep-AMC fluorescence; inhibition, % at 11.5 µM; 370,000 tested, 0.55% active; AID 651958; also: 0% = vehicle wells with enzyme and 100% = no enzyme wells
GDH-TPI inh: inhibits GDH-TPI coupling enzymes, artifact for Mtb FBA screen; GDH-TPI coupled enzyme counterscreen, NADH absorbance; inhibition, % at 4.8 µM; 360,000 tested, 1.2% active;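 also: 0% = DMSO wells and 100% = wells lacking the enzyme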
Mtb betalactam: beta-lactam sensitization of Mtb H37Rv; M. tuberculosis H37Rv growth with meropenem, percent inhibition; inhibition, % at 25 µM; 330,000 tested, 0.27% active; AID 434955; call rule not given here;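 also: growth measured after seven days incubation then overnight dye step; 0% = bacteria only wells and 100% = bacteria with antibiotic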
Mtb FBA inh: inhibitors of M. tuberculosis fructose-bisphosphate aldolase; inhibition, % at 1 µM; 360,000 tested, 2.3% active; purified M. tuberculosis FBA, fluorescence read-out; in the data active = inhibition above about 27%;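 also: 0% = vehicle and 100% = reference inhibitor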
Target sequence (P9WQA3 whole entry, looked up): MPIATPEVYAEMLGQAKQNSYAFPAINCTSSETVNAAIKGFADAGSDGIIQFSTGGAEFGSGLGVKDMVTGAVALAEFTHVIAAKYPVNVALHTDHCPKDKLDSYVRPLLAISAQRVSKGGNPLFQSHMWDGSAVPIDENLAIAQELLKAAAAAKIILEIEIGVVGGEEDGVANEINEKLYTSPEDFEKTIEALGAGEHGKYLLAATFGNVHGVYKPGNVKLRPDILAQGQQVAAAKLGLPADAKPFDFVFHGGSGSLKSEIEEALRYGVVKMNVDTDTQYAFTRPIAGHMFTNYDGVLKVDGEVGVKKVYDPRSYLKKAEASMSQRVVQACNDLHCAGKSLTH
RecA intein inh: Mtb RecA intein splicing inhibition; P9WHJ3; cell-free RecA intein splicing, fluorescence; inhibition, % (test concentration not listed); 290,000 tested, 0.75% active; AID 2221; in the data active = inhibition above about 30%;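 also: 0% = vehicle wells and 100% = reference inhibitor control wells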
CCHF vOTU inh-2: confirmation of CCHF virus vOTU protease inhibitors. shares compounds with CCHF vOTU inh-1. Recombinant CCHFV vOTU, Pep-AMC fluorescence. inhibition, % at 11.5 µM. 1,900 tested, 17% active
An asterisk follows results filed as active; ? = inconclusive; nt = not tested or not shown. Compounds with a hit are over-represented: about 4.2% of the library has one in this group of screens. Rule as the data show it, unless noted: active = inhibition above about 30%; inactive = the rest.

SMILES	CCHF vOTU inh-1	GDH-TPI inh	Mtb betalactam	Mtb FBA inh	RecA intein inh	CCHF vOTU inh-2
CCOC(=O)c1sc(C)c2c1NC1(CCCCCC1)NC2=O	10	10	-1	6	-1	nt
COc1cc(C(c2c(C)[nH]n(-c3ccccc3)c2=O)c2c(C)[nH]n(-c3ccccc3)c2=O)cc(OC)c1OC	80*	12	6	2	98*	-4
CCCCc1cc(=O)oc2cc(OC(C)C(=O)NCCN3CCOCC3)ccc12 (stereo unspecified)	-11	10	nt	13	nt	nt
CCCC(=Nc1ccc(N)cc1)C1=C(O)C(C(=O)OC)C(C)(C)CC1=O (stereo unspecified)	103*	20	69	-3	-2	3
NS(=O)(=O)c1ccc(NC(=O)COC(=O)c2ccc([N+](=O)[O-])s2)cc1	74*	12	-3	4	-2	63*
N#Cc1ccc(/C=C2\CC3(OC(=O)C4CCCC4)CCCN2C3)cc1 (stereo unspecified)	1	nt	nt	nt	nt	nt
COC(=O)/C(=C\c1cc(OC)c(OC)c(OC)c1)c1nc2ccccc2[nH]1	-7	15	1	1	-2	nt
O=C(N=Nc1c(O)[nH]c2ccc(Br)cc12)c1ccccc1-n1cccc1	-4	14	98	-2	0	nt
COc1ccc(S(=O)(=O)Nc2cc(Sc3ncn[nH]3)c(O)c3ccccc23)cc1	107*	nt	nt	nt	nt	99*
CCCCNC(=O)C(NC(=O)Cc1cc(C(F)(F)F)cc(C(F)(F)F)c1)C(=O)c1ccccc1 (stereo unspecified)	30*	nt	nt	nt	nt	1
CN(C(=O)COC(=O)COc1ccc2ccccc2c1)c1c(N)n(Cc2ccccc2)c(=O)[nH]c1=O	30*	4	3	0	nt	-41
CC1=NN(c2ccc(C)cc2C)C(=O)C1C(c1ccccc1O)C1C(=O)N(c2ccc(C)cc2C)N=C1C (stereo unspecified)	44*	10	-1	-2	78*	-24
O=C(CCc1ccccc1)N[C@H]1[C@@H](OC(=O)c2ccco2)CCC[C@]12C(=O)N(Cc1ccccc1)c1ccccc12	3	nt	nt	nt	nt	nt
CCCCCCCCN1C(=O)[C@@H](CC(=O)N2CCN(C(=O)c3ccco3)CC2)C[C@@]2(C(=O)OC)C1=C[C@H](COCc1ccccc1)O[C@@H]2C	11	nt	nt	nt	nt	nt
COc1ccc(S(=O)(=O)N2CCN(Cc3ccc(Cl)cc3)CC2)cc1	33*	1	12	-2	nt	0
COc1ccc(C(=O)C2(C(=O)NC3CCCC3)CC(c3ccccc3C(F)(F)F)=NO2)cc1 (stereo unspecified)	0	nt	nt	nt	nt	nt
CCCC1CCC2(CCC(=O)N2CCC#N)CC1 (stereo unspecified)	0	nt	nt	nt	nt	nt
CCOC(=O)c1cnc2cc(-c3ccc(C)cc3)nn2c1C	30*	13	nt	-3	nt	-22
CC(=O)Nc1ccc(C(=O)Nc2ccc(S(=O)(=O)N3CCCCC3)cc2)cc1	15	10	-12	-1	-3	nt
Cc1ccc(/C=[N+](\[O-])c2ccc(N(C)C)cc2)c2nsnc12	56*	10	nt	-15	1	-12
CCCCn1c(N)c(N(CC(C)C)C(=O)c2ccc(C)c(S(=O)(=O)N3CCCCC3)c2)c(=O)[nH]c1=O	-5	0	-8	3	2	nt
N#Cc1cc([N+](=O)[O-])ccc1NC(=O)CSc1n[nH]c(=O)n1C1CC1	32*	-1	-1	0	nt	-15
O=C(CC1CCCC1)N[C@H](C(=O)N1CCC[C@H]1C(=O)NCCc1ccccc1Cl)c1ccccc1	-1	nt	nt	nt	nt	nt
CCOc1ccc(-n2c(=S)sc3c(=O)n(-c4ccc(F)cc4)c(SCC(=O)O)nc32)cc1	34*	20	-8	-1	0	-5
COC(=O)[C@H]1C[C@@]2(C3C=CC=C3)c3ccccc3N[C@H]2N1	2	nt	nt	nt	nt	nt
SMILES	CCHF vOTU inh-1	GDH-TPI inh	Mtb betalactam	Mtb FBA inh	RecA intein inh	CCHF vOTU inh-2
O=C(CCc1ccccc1)Nc1ccncc1	50*	2	4	5	1	-16
O=C(CCC(=O)Nc1ccc(Cl)cc1Cl)N/N=C/c1ccc([N+](=O)[O-])o1	39*	15	100	-3	5	-5
O=C1C2C3C=CC(c4ccccc4)(C2C(=O)N1c1cccc(Cl)c1)C1C(=O)N(c2cccc(Cl)c2)C(=O)C31 (stereo unspecified)	38*	7	-3	-1	0	-13
CN1CCS/C1=C/C=C1\SC(=S)N(CC(=O)O)C1=O	35*	14	-2	-38	-5	10
COc1cc(-c2ccc(Nc3ccccc3C(=O)O)c(OC)c2)ccc1Nc1ccccc1C(=O)O	51*	30	nt	1	nt	39*
O=c1cc(C(F)(F)F)nc(SCc2cccc3ccccc23)[nH]1	31*	3	?	1	5	9
CS(=O)(=O)N[C@@H]1C[C@@H]2O[C@@H](CO)CC[C@@H]2O[C@@H]1CCc1ccc(/C=C/c2ccccc2)cc1	-11	nt	nt	nt	nt	nt
CCOC(=O)CSc1nc(-c2ccc(OC)cc2)ns1	33*	2	99	1	4	0
CCCCNC(=O)C[C@@H]1C(=O)N2CCCC3=C2[C@@]1(C(=O)OCC)CCC3	1	nt	nt	nt	nt	nt
CCN(C[C@H]1N[C@@](CC)(C(=O)OC)[C@H]2C(=O)N(Cc3ccccc3)C(=O)[C@@H]12)S(=O)(=O)c1ccc(OC)cc1	33*	10	-7	2	nt	-10
Cc1noc(/C=C/N(C)C)c1S(=O)(=O)N1CCC(C(=O)Nc2ccc(Cl)cc2)CC1	20	28	-4	0	1	nt
CCOc1ccc(NC(=O)c2cc(-c3ccc(Cl)cc3)nc3ccccc23)cc1	-9	nt	nt	nt	nt	nt
CCCCCc1c(-c2ccc(Cl)cc2)ncn1CCc1ccccc1OC	37*	nt	nt	nt	nt	8
CCOc1c2ccc(C(=O)NCc3ccc(OC(F)(F)F)cc3)cc2nn1CC	-18	4	18	24	0	nt
Cc1cccc(OCC(=O)Nc2ccc(CN3CCOCC3)cc2)c1C	35*	-8	-12	-1	0	-8
COC(=O)[C@]12C[C@H](CC(=O)NCc3cccc(C(F)(F)F)c3)C(=O)N(Cc3ccco3)C1=C[C@H](C(C)C)O[C@@H]2C1CC1	31*	nt	nt	nt	nt	0
O=[N+]([O-])c1ccc(-c2csc(N/N=C/c3cccnc3)n2)cc1	0	6	5	4	22	nt
CC[n+]1c(/C=C/c2c[nH]c3ccccc23)ccc2cc(C)ccc21	34*	nt	nt	nt	nt	4
Cc1cc(NC(=O)CCc2c[nH]c3ccccc23)ccc1Nc1cccnc1	5	nt	nt	nt	nt	nt
Cc1ccc(OCc2cc(C(=O)N3CCC(C(O)C(C)C)CC3)no2)cc1C (stereo unspecified)	33*	4	-1	0	2	-9
O=C(Oc1cccnc1)c1ccco1	21	-9	-8	-2	1	nt
O=C(CN(CCc1ccccc1)S(=O)(=O)c1cccs1)N1CCOCC1	-6	nt	nt	nt	nt	nt
FC(F)(F)c1ccc(Cn2ccc3ccc(-c4ccc5ccn(Cc6ccccc6)c5c4)cc32)cc1	16	nt	nt	nt	nt	nt
Cc1ccc(S(=O)(=O)Nc2nc3c(s2)C(=O)CC(C)(C)C3)cc1	30*	26	0	2	-1	-11
Cc1cccc(NC(=O)C2CCN(S(=O)(=O)c3c(C)noc3/C=C/c3ccco3)CC2)n1	13	15	74	-2	3	nt
O=c1[nH]ncc(N/N=C\c2ccncc2)c1Cl	34*	44*	5	-4	-5	-1
O=C(NC(=S)NC1CCS(=O)(=O)C1)c1ccccc1 (stereo unspecified)	12	0	-11	2	-5	nt

Screens (PubChem)
